# Test results from article PMC5540273 (PLoS ONE, 2017).
# What was measured:
# Details in all cases: concentration: 1 μM,replicates: in singlicate; n = 1
# LIMK1 = tested on: LIMK1
# LIMK2 = tested on: LIMK2
# LKB1 = tested on: T1, LKB1
# T1 construct: gene STK11
# LRRK2 = tested on: LRRK2
# LTK = tested on: LTK
# LYN = tested on: LYN
# LZK = tested on: T2, LZK
# T2 construct: gene MAP3K13
# MAK = tested on: MAK
# MAP3K15 = tested on: MAP3K15
# MAP3K1 = tested on: MAP3K1
# MAP3K2 = tested on: MAP3K2
# MAP3K3 = tested on: MAP3K3
# MAP3K4 = tested on: MAP3K4
# MAP4K2 = tested on: MAP4K2
# MAP4K3 = tested on: MAP4K3
# MAP4K4 = tested on: MAP4K4
# MAP4K5 = tested on: MAP4K5
# MAPKAPK2 = tested on: MAPKAPK2
# LCK = tested on: LCK
# LOK = tested on: T3, LOK
# T3 construct: gene STK10
# 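Also: KINOMEscan kinase panel screen.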
Structure (SMILES),%Inh (LIMK1),%Inh (LIMK2),%Inh (LKB1),%Inh (LRRK2),%Inh (LTK),%Inh (LYN),%Inh (LZK),%Inh (MAK),%Inh (MAP3K15),%Inh (MAP3K1),%Inh (MAP3K2),%Inh (MAP3K3),%Inh (MAP3K4),%Inh (MAP4K2),%Inh (MAP4K3),%Inh (MAP4K4),%Inh (MAP4K5),%Inh (MAPKAPK2),%Inh (LCK),%Inh (LOK)
C=CC(=O)Nc1cc2c(Nc3ccc(F)c(Cl)c3)ncnc2cc1OCCCN1CCOCC1 [GW781483],0%,0%,0%,0%,17%,55%,0%,0%,0%,0%,0%,0%,5%,1%,0%,3%,10%,23%,,
Cc1occc1-c1nc(N)c(OC[C@@H](N)Cc2c[nH]c3ccccc23)cc1-c1cc2c(C)n[nH]c2cn1 [GSK1660450],0%,0%,0%,36%,28%,0%,0%,23%,20%,21%,97%,99.1%,0%,99.4%,99.4%,99.3%,99.6%,0%,98.5%,56%
Cl.Cl.NC[C@H](CC1CCCCC1)NC(=O)c1cc(Br)c(-c2ccnc3[nH]ccc23)s1 [GSK1581427],9%,0%,7%,7%,0%,0%,0%,12%,88%,14%,19%,0%,4%,76%,26%,18%,0%,0%,22%,0%
COc1ccc(C[C@@H](CN)NC(=O)c2cc(Br)c(-c3ccnc4[nH]ccc34)s2)cc1.Cl.Cl [GSK1389063],24%,0%,0%,65%,0%,0%,0%,0%,7%,3%,73%,67%,0%,74%,39%,51%,8%,0%,44%,0%
O=C(NCCCN1CCOC1=O)c1cnc(NCc2cc(Cl)ccc2Cl)nc1NC1CCCC1,20%,0%,2%,0%,8%,18%,20%,24%,0%,1%,63%,48%,14%,0%,37%,15%,23%,0%,23%,10%
C[C@@H]1CCN(C(=O)CC#N)C[C@@H]1N(C)c1ncnc2[nH]ccc12,0%,0%,0%,0%,0%,0%,0%,0%,0%,0%,0%,0%,11%,0%,4%,0%,0%,0%,51%,2%
Cl.Oc1cc(-c2nc(-c3ccccc3)[nH]c2-c2ccncc2)ccc1Cl [SB-386023],0%,0%,30%,0%,11%,1%,0%,44%,18%,24%,29%,38%,54%,18%,0%,19%,4%,28%,70%,44%
Cc1ccc(-n2nc(C(C)(C)C)cc2NC(=O)Nc2ccc(OCCN3CCOCC3)c3ccccc23)cc1 [GW839464],14%,14%,0%,0%,,22%,0%,25%,0%,0%,1%,12%,30%,0%,0%,90.2%,0%,0%,64%,99.9%
Cc1cc(C(=O)Nc2ccc(Oc3ccc4nc(NC(=O)C5CC5)cn4n3)cc2)nn1-c1ccccc1,0%,9%,0%,0%,37%,19%,3%,0%,0%,0%,0%,30%,16%,0%,2%,0%,0%,8%,92.3%,91.7%
CCN(CC)CCCCNc1ncc2cc(-c3c(Cl)cccc3Cl)c(NC(=O)NC(C)(C)C)nc2n1,2%,1%,0%,0%,29%,98%,45%,0%,0%,23%,88%,89%,71%,51%,74%,0%,71%,0%,99.5%,80%
Cl.Cl.NC[C@H](Cc1ccc(C(F)(F)F)cc1)NC(=O)c1cc(Br)c(-c2ccnc3[nH]ccc23)s1 [GSK1487252],0%,0%,0%,0%,0%,0%,0%,0%,0%,10%,15%,0%,7%,0%,14%,11%,0%,0%,18%,0%
C[C@H]1Oc2cc(cnc2N)-c2c(nn(C)c2C#N)CN(C)C(=O)c2ccc(F)cc21,0%,0%,0%,0%,98.1%,35%,0%,18%,0%,58%,8%,26%,0%,0%,5%,9%,14%,0%,49%,92.8%
Cc1cc2cn[nH]c2cc1-c1cccc2c(N)c(C(N)=O)nnc12,81%,53%,0%,86%,61%,26%,60%,16%,82%,31%,72%,78%,28%,25%,74%,34%,62%,42%,,19%
